# PubChem BioAssay (NCI)
# About 79,000 compounds went through this panel and 15% of them were active in at least one assay; those are over-represented in the sample as a whole. A number with no mark means an inactive call. The source made the active and inactive calls. Rule as the data show it: active = growth inhibition above about 70%; inactive = the rest.
# Tests used:
# [1] = NCI Yeast Anticancer Drug Screen. Data for the rad52 strain (AID 147);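 also: 0% = growth of vehicle-treated control cultures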; details: S. cerevisiae rad52 mutant growth inhibition, stronger effect = higher value
# How it was run: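 Read-out: growth inhibition versus vehicle-treated controls. Cells were a DNA repair-deficient yeast strain treated with compounds.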
# [2] = NCI Yeast Anticancer Drug Screen. Data for the rad50EPP+ strain (AID 151);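 also: 0% = growth of vehicle-treated control cultures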; details: S. cerevisiae rad50 mutant strain, stronger effect = higher value
# How it was run: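 Growth inhibition read against vehicle controls in rad50EPP+ yeast, a strain altered in DNA damage repair, after compound exposure.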
# [3] = NCI Yeast Anticancer Drug Screen. Data for the mgt1 strain (AID 153); details: S. cerevisiae mgt1 mutant growth inhibition, stronger effect = higher value
# How it was run: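 mgt1 yeast grown with test compound; read-out is growth inhibition versus vehicle-treated cultures.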
# [4] = NCI Yeast Anticancer Drug Screen. Data for the rad50 strain (AID 155);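 also: 0% = growth of vehicle-only cultures of the same strain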; details: S. cerevisiae rad50 strain growth inhibition, stronger effect = higher value
# How it was run: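 Readout: growth inhibition relative to vehicle-treated cultures. Compound exposure was carried out in a genetically defined yeast strain deficient in DNA damage repair.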
# [5] = NCI Yeast Anticancer Drug Screen. Data for the mec2-1 strain (AID 157); details: S. cerevisiae mec2-1 strain, stronger effect = higher value
# How it was run: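 Yeast mec2-1 mutant treated with compound. Readout: growth inhibition vs vehicle controls.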
# [6] = NCI Yeast Anticancer Drug Screen. Data for the rad14 strain (AID 159);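 also: 0% = growth of vehicle-treated control cultures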; details: S. cerevisiae rad14 strain growth inhibition, stronger effect = higher value
# How it was run: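 Growth inhibition vs vehicle controls; genetically altered yeast strain (DNA damage repair defect) treated with test compounds.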
# [7] = NCI Yeast Anticancer Drug Screen. Data for the sgs1 mgt1 strain (AID 161);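 also: 0% = growth of cultures given vehicle only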; details: S. cerevisiae sgs1 mgt1 strain, stronger effect = higher value
# How it was run: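 Genetically altered yeast, compound exposure, growth inhibition relative to vehicle.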
# [8] = NCI Yeast Anticancer Drug Screen. Data for the cln2 rad14 strain (AID 165);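 also: 0% = growth equal to vehicle treated cultures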; details: S. cerevisiae cln2 rad14 strain, stronger effect = higher value
# How it was run: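 cln2 rad14 yeast strain; compound exposure; growth inhibition read vs vehicle controls.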
# [9] = NCI Yeast Anticancer Drug Screen. Data for the wt2 strain (AID 169);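 also: 0% = growth of vehicle-treated yeast cultures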; details: S. cerevisiae wt2 strain growth inhibition, stronger effect = higher value
# How it was run: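 Read-out: growth inhibition versus vehicle-treated control cultures after compound exposure of the yeast strain.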
# [10] = NCI Yeast Anticancer Drug Screen. Data for the mlh1 strain (AID 171);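 also: 0% = growth of vehicle-treated control cultures of the same strain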; details: S. cerevisiae mlh1 strain growth inhibition, stronger effect = higher value
# How it was run: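 Read-out: growth inhibition versus vehicle controls. Strain: engineered yeast with a defined DNA repair or cell cycle defect, compound-treated.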
# [11] = NCI Yeast Anticancer Drug Screen. Data for the sgs1 strain (AID 173);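 also: 0% = growth of vehicle-only control cultures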; details: S. cerevisiae sgs1 mutant, stronger effect = higher value
# How it was run: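 Read-out: yeast growth inhibition relative to vehicle controls, following compound exposure of a strain with a defined DNA repair/cell cycle alteration.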
# [12] = NCI Yeast Anticancer Drug Screen. Data for the mlh1 rad18 strain (AID 175); details: S. cerevisiae mlh1 rad18 strain growth inhibition, stronger effect = higher value
# How it was run: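 Yeast w/ defined DNA-repair lesions; compound exposure; growth vs vehicle controls → % inhibition.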
# [13] = NCI Yeast Anticancer Drug Screen. Data for the rad18 strain (AID 177); details: S. cerevisiae rad18 mutant growth inhibition, stronger effect = higher value
# How it was run: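 Readout: growth inhibition vs vehicle controls. Cells: genetically altered yeast strain, DNA repair defect.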
# [14] = NCI Yeast Anticancer Drug Screen. Data for the CLN2oe strain (AID 163);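 also: 0% = growth of vehicle-only control cultures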; details: S. cerevisiae CLN2oe strain, stronger effect = higher value
# How it was run: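 Read-out: yeast growth inhibition, expressed relative to vehicle-only controls. The strain bears an engineered cell-cycle alteration.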
# [15] = NCI Yeast Anticancer Drug Screen. Data for the bub3 strain (AID 167); details: S. cerevisiae bub3 mutant strain, stronger effect = higher value
# How it was run: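 Readout: yeast growth inhibition, expressed relative to vehicle-only wells. The test organism is a mutant strain from a panel with lesions in DNA repair or checkpoint genes.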
# [16] = at 5.0 µM (retest, dose inferred, filed as 0.5)
# [17] = at 50.0 µM (retest, dose inferred, filed as 5.0)
smiles,measurement,setting,value
Cc1ccc(S(=O)(=O)N/N=C/C(Br)=C(/Br)C(=O)O)cc1,growth inhibition,[1]; at 1.2 µM,31%
same,growth inhibition,[1]; at 3.7 µM,59%
same,growth inhibition,[1]; at 11.0 µM,86% (active)
same,growth inhibition,[1]; at 33.0 µM,95% (active)
same,growth inhibition,[1]; at 100.0 µM,89% (active)
same,growth inhibition,[2]; at 1.2 µM,28%
same,growth inhibition,[2]; at 3.7 µM,46%
same,growth inhibition,[2]; at 11.0 µM,80% (active)
same,growth inhibition,[2]; at 33.0 µM,96% (active)
same,growth inhibition,[2]; at 100.0 µM,82% (active)
same,growth inhibition,[3]; at 1.2 µM,35%
same,growth inhibition,[3]; at 3.7 µM,48%
same,growth inhibition,[3]; at 11.0 µM,79% (active)
same,growth inhibition,[3]; at 33.0 µM,98% (active)
same,growth inhibition,[3]; at 100.0 µM,89% (active)
same,growth inhibition,[4]; at 1.2 µM,41%
same,growth inhibition,[4]; at 3.7 µM,61%
same,growth inhibition,[4]; [16],38%
same,growth inhibition,[4]; at 11.0 µM,86% (active)
same,growth inhibition,[4]; at 33.0 µM,97% (active)
same,growth inhibition,[4]; [17],79% (active)
same,growth inhibition,[4]; at 50.0 µM,57.8%
same,growth inhibition,[4]; at 100.0 µM,95% (active)
same,growth inhibition,[5]; at 1.2 µM,20%
same,growth inhibition,[5]; at 3.7 µM,35%
same,growth inhibition,[5]; [16],-11%
same,growth inhibition,[5]; at 11.0 µM,57%
same,growth inhibition,[5]; at 33.0 µM,96% (active)
same,growth inhibition,[5]; [17],10%
same,growth inhibition,[5]; at 50.0 µM,43.8%
same,growth inhibition,[5]; at 100.0 µM,70% (active)
same,growth inhibition,[6]; at 1.2 µM,14%
same,growth inhibition,[6]; at 3.7 µM,28%
same,growth inhibition,[6]; at 11.0 µM,50%
same,growth inhibition,[6]; at 33.0 µM,97% (active)
same,growth inhibition,[6]; at 100.0 µM,95% (active)
same,growth inhibition,[7]; [16],1%
same,growth inhibition,[7]; [17],43%
same,growth inhibition,[7]; at 50.0 µM,62.8%
same,growth inhibition,[8]; [16],24%
same,growth inhibition,[8]; [17],42%
same,growth inhibition,[8]; at 50.0 µM,25.2%
same,growth inhibition,[9]; at 1.2 µM,-3%
same,growth inhibition,[9]; at 3.7 µM,10%
same,growth inhibition,[9]; at 11.0 µM,48%
same,growth inhibition,[9]; at 33.0 µM,99% (active)
same,growth inhibition,[9]; at 100.0 µM,98% (active)
same,growth inhibition,[10]; at 1.2 µM,35%
same,growth inhibition,[10]; at 3.7 µM,48%
same,growth inhibition,[10]; at 11.0 µM,79% (active)
same,growth inhibition,[10]; at 33.0 µM,98% (active)
same,growth inhibition,[10]; at 100.0 µM,89% (active)
same,growth inhibition,[11]; at 1.2 µM,28%
same,growth inhibition,[11]; at 3.7 µM,38%
same,growth inhibition,[11]; at 11.0 µM,56%
same,growth inhibition,[11]; at 33.0 µM,95% (active)
same,growth inhibition,[11]; at 100.0 µM,77% (active)
same,growth inhibition,[12]; [16],25%
same,growth inhibition,[12]; [17],69%
same,growth inhibition,[12]; at 50.0 µM,91.9% (active)
same,growth inhibition,[13]; at 1.2 µM,24%
same,growth inhibition,[13]; at 3.7 µM,36%
same,growth inhibition,[13]; at 11.0 µM,64%
same,growth inhibition,[13]; at 33.0 µM,95% (active)
same,growth inhibition,[13]; at 100.0 µM,86% (active)
NCCCSc1ccccc1,growth inhibition,[1]; at 1.2 µM,-2%
same,growth inhibition,[1]; at 3.7 µM,-2%
same,growth inhibition,[1]; at 11.0 µM,-4%
same,growth inhibition,[1]; at 33.0 µM,-4%
same,growth inhibition,[1]; at 100.0 µM,-2%
same,growth inhibition,[2]; at 1.2 µM,-3%
same,growth inhibition,[2]; at 3.7 µM,-1%
same,growth inhibition,[2]; at 11.0 µM,-4%
same,growth inhibition,[2]; at 33.0 µM,-8%
same,growth inhibition,[2]; at 100.0 µM,-6%
same,growth inhibition,[4]; at 1.2 µM,-3%
same,growth inhibition,[4]; at 3.7 µM,-2%
same,growth inhibition,[4]; [16],2%
same,growth inhibition,[4]; at 11.0 µM,-2%
same,growth inhibition,[4]; at 33.0 µM,-3%
same,growth inhibition,[4]; [17],-19%
same,growth inhibition,[4]; at 50.0 µM,-25.2%
same,growth inhibition,[4]; at 100.0 µM,-2%
same,growth inhibition,[5]; at 1.2 µM,-1%
same,growth inhibition,[5]; at 3.7 µM,0%
same,growth inhibition,[5]; [16],-8%
same,growth inhibition,[5]; at 11.0 µM,1%
same,growth inhibition,[5]; at 33.0 µM,0%
same,growth inhibition,[5]; [17],-30%
same,growth inhibition,[5]; at 50.0 µM,14.7%
same,growth inhibition,[5]; at 100.0 µM,0%
same,growth inhibition,[6]; at 1.2 µM,-2%
same,growth inhibition,[6]; at 3.7 µM,-1%
same,growth inhibition,[6]; at 11.0 µM,-1%
same,growth inhibition,[6]; at 33.0 µM,-1%
same,growth inhibition,[6]; at 100.0 µM,-1%
same,growth inhibition,[7]; [16],-11%
same,growth inhibition,[7]; [17],-6%
same,growth inhibition,[7]; at 50.0 µM,-1.9%
same,growth inhibition,[14]; at 1.2 µM,-4%
same,growth inhibition,[14]; at 3.7 µM,-3%
same,growth inhibition,[14]; at 11.0 µM,0%
same,growth inhibition,[14]; at 33.0 µM,-4%
same,growth inhibition,[14]; at 100.0 µM,-5%
same,growth inhibition,[8]; [16],-3%
same,growth inhibition,[8]; [17],37%
same,growth inhibition,[8]; at 50.0 µM,34.4%
same,growth inhibition,[15]; at 1.2 µM,-2%
same,growth inhibition,[15]; at 3.7 µM,-3%
same,growth inhibition,[15]; [16],8%
same,growth inhibition,[15]; at 11.0 µM,-1%
same,growth inhibition,[15]; at 33.0 µM,-1%
same,growth inhibition,[15]; [17],78% (active)
same,growth inhibition,[15]; at 50.0 µM,-0.3%
same,growth inhibition,[15]; at 100.0 µM,-4%
same,growth inhibition,[9]; at 1.2 µM,-2%
same,growth inhibition,[9]; at 3.7 µM,-2%
same,growth inhibition,[9]; at 11.0 µM,-2%
same,growth inhibition,[9]; at 33.0 µM,-2%
same,growth inhibition,[9]; at 100.0 µM,-1%
same,growth inhibition,[10]; at 1.2 µM,-2%
same,growth inhibition,[10]; at 3.7 µM,-4%
same,growth inhibition,[10]; at 11.0 µM,-2%
same,growth inhibition,[10]; at 33.0 µM,-4%
same,growth inhibition,[10]; at 100.0 µM,-2%
same,growth inhibition,[11]; at 1.2 µM,0%
same,growth inhibition,[11]; at 3.7 µM,1%
same,growth inhibition,[11]; at 11.0 µM,2%
same,growth inhibition,[11]; at 33.0 µM,0%
same,growth inhibition,[11]; at 100.0 µM,1%
same,growth inhibition,[12]; [16],-21%
same,growth inhibition,[12]; [17],-15%
same,growth inhibition,[12]; at 50.0 µM,-4.65%
same,growth inhibition,[13]; at 1.2 µM,-1%
same,growth inhibition,[13]; at 3.7 µM,-1%
same,growth inhibition,[13]; at 11.0 µM,-8%
same,growth inhibition,[13]; at 33.0 µM,1%
same,growth inhibition,[13]; at 100.0 µM,-1%
CCN(CC)CCNc1ccc(C)c2sc3ccc(O)cc3c(=O)c12,growth inhibition,[1]; at 1.2 µM,60%
same,growth inhibition,[1]; at 3.7 µM,89% (active)
same,growth inhibition,[1]; at 11.0 µM,94% (active)
same,growth inhibition,[1]; at 33.0 µM,98% (active)
same,growth inhibition,[1]; at 100.0 µM,99% (active)
same,growth inhibition,[2]; at 1.2 µM,37%
same,growth inhibition,[2]; at 3.7 µM,50%
same,growth inhibition,[2]; at 11.0 µM,78% (active)
same,growth inhibition,[2]; at 33.0 µM,84% (active)
same,growth inhibition,[2]; at 100.0 µM,98% (active)
same,growth inhibition,[3]; at 1.2 µM,7%
same,growth inhibition,[3]; at 3.7 µM,27%
same,growth inhibition,[3]; at 11.0 µM,23%
same,growth inhibition,[3]; at 33.0 µM,89% (active)
same,growth inhibition,[3]; at 100.0 µM,99% (active)
same,growth inhibition,[4]; at 1.2 µM,72% (active)
same,growth inhibition,[4]; at 3.7 µM,94% (active)
same,growth inhibition,[4]; [16],52%
same,growth inhibition,[4]; at 11.0 µM,96% (active)
same,growth inhibition,[4]; at 33.0 µM,98% (active)
same,growth inhibition,[4]; [17],98% (active)
same,growth inhibition,[4]; at 50.0 µM,90.3% (active)
same,growth inhibition,[4]; at 100.0 µM,99% (active)
same,growth inhibition,[5]; at 1.2 µM,-1%
same,growth inhibition,[5]; at 3.7 µM,17%
same,growth inhibition,[5]; [16],4%
same,growth inhibition,[5]; at 11.0 µM,36%
same,growth inhibition,[5]; at 33.0 µM,91% (active)
same,growth inhibition,[5]; [17],98% (active)
same,growth inhibition,[5]; at 50.0 µM,92% (active)
